By AC50 is commonly meant the concentration giving half of the maximal activity seen.

Values joined by “and” are separate entries in the source; they are usually repeats but may differ in a detail not shown here. Identical values can stand only once. Active and inactive are the calls of the source. How the source made its calls: active means hit-call score of the fitted dose curve at least 0.9, where 1 is the maximum; inactive means score below 0.9.

Data on 18 molecules can be found in PubChem BioAssay (EPA / NIEHS).

Read-out in assay [1]: Macrophage colony-stimulating factor (MCSF), CSF1 (gene 1435)
As to the kind of experiment: BSK_hDFCGF_MCSF: BioMAP Diversity Plus: hDFCGF Assay for Macrophage colony-stimulating factor (MCSF) Biomarker Activity (AID 2283060). To be noted: primary human foreskin fibroblasts; actives raise or lower the signal. The essentials: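 fibroblasts (human foreskin, primary), 24 h post-dose; M-CSF by ELISA; bidirectional fit, DMSO = baseline.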

Assay [2] in a line: BSK_hDFCGF_SRB: Viability Assessment in the BioMAP Diversity Plus: hDFCGF Assay (AID 2283061).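 Further: cells exposed to compound for 24 h before the read.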 As to conditions: primary human foreskin fibroblasts. Summed up: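 SRB-based viability read on primary human skin fibroblasts at 24 h: TCA fixation, 0.1% dye, 560 nm. Gain or loss of signal is fitted against the DMSO negative control.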
Read-out in assay [3]: TIMP metallopeptidase inhibitor 1 (TIMP1), TIMP1 (gene 7076)
The assay can be described thus: BSK_hDFCGF_TIMP1: BioMAP Diversity Plus: hDFCGF Assay for TIMP metallopeptidase inhibitor 1 (TIMP1) Biomarker Activity (AID 2283062). As to conditions: primary human foreskin fibroblasts; actives raise or lower the signal. The essentials:
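Bidirectional curve fitting against DMSO baseline yielded this endpoint, based on ELISA detection of TIMP-1 in primary human foreskin fibroblasts exposed to compound for 24 h.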

Read-out in assay [4]: Monokine induced gamma interferon (MIG), CXCL9 (gene 4283)
The assay can be described thus: BSK_hDFCGF_MIG: BioMAP Diversity Plus: hDFCGF Assay for Monokine induced gamma interferon (MIG) Biomarker Activity (AID 2283063). To be noted: primary human foreskin fibroblasts; actives raise or lower the signal. Summed up: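 Endpoint derived by bidirectional fitting relative to DMSO; MIG quantified via ELISA in primary human foreskin fibroblasts harvested 24 h after dosing.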

Read-out in assay [5]: Matrix Metallopeptidase 1 (MMP1), MMP1 (gene 4312)
As to the kind of experiment: BSK_hDFCGF_MMP1: BioMAP Diversity Plus: hDFCGF Assay for Matrix Metallopeptidase 1 (MMP1) Biomarker Activity (AID 2283064). To be noted: primary human foreskin fibroblasts; actives raise or lower the signal. The essentials: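 Primary human foreskin fibroblasts exposed to chemicals for 24 h; MMP1 measured by ELISA. Cytotoxicity tracked by SRB staining in parallel cultures; bidirectional fit relative to DMSO.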

Read-out in assay [6]: Vascular cell adhesion molecule 1 (VCAM1), VCAM1 (gene 7412)
As to the kind of experiment: BSK_hDFCGF_VCAM1: BioMAP Diversity Plus: hDFCGF Assay for Vascular cell adhesion molecule 1 (VCAM1) Biomarker Activity (AID 2283065).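 On AC50: VCAM-1 protein level quantified by ELISA after 24 h chemical exposure.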 As to conditions: primary human foreskin fibroblasts; actives raise or lower the signal. Summed up:
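Measured after 24 h chemical treatment of primary human skin fibroblasts, VCAM-1 was detected by ELISA and concentration-response analysed in both directions versus DMSO vehicle.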

Read-out in assay [7]: Plasminogen activator inhibitor-1 (PAI1), SERPINE1 (gene 5054)
The assay can be described thus: BSK_hDFCGF_PAI1: BioMAP Diversity Plus: hDFCGF Assay for Plasminogen activator inhibitor-1 (PAI1) Biomarker Activity (AID 2283066). As to conditions: primary human foreskin fibroblasts; actives raise or lower the signal. The essentials: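 Human foreskin fibroblasts in the hDFCGF system were dosed with compound for 24 h; PAI-1 was quantified by ELISA. Bidirectional curve fitting used DMSO as negative control and baseline.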

Read-out in assay [8]: Intercellular Adhesion Molecule 1 (ICAM1), ICAM1 (gene 3383)
The assay can be described thus: BSK_KF3CT_ICAM1: BioMAP Diversity Plus: KF3CT Assay for Intercellular Adhesion Molecule 1 (ICAM1) Biomarker Activity (AID 2283067). To be noted: primary human keratinocytes with fibroblasts; actives raise or lower the signal. The essentials: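 Bidirectional curve fitting against a DMSO baseline was applied to ICAM-1 ELISA signal from primary human skin co-cultures harvested 24 h after treatment, with SRB staining of parallel wells for overt cytotoxicity.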

Read-out in assay [9]: Interferon-gamma inducible Protein 10 (IP10), CXCL10 (gene 3627)
As to the kind of experiment: BSK_KF3CT_IP10: BioMAP Diversity Plus: KF3CT Assay for Interferon-gamma inducible Protein 10 (IP10) Biomarker Activity (AID 2283068). As to conditions: primary human keratinocytes with fibroblasts; actives raise or lower the signal. The essentials: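 KF3CT co-culture (keratinocytes + foreskin fibroblasts), 24 h compound, IP-10 by ELISA; bidirectional fit vs DMSO baseline.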

A short description of assay [10]: BSK_KF3CT_SRB: Viability Assessment in the BioMAP Diversity Plus: KF3CT Assay (AID 2283069).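 Further: total protein by sulforhodamine B staining as a cytotoxicity measure; read 24 h after compound addition; fitted for both signal gain and loss against DMSO baseline.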 As to conditions: primary human keratinocytes with fibroblasts. Summed up:
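Human keratinocyte and foreskin fibroblast co-culture exposed to chemical for 24 h. Total protein measured in parallel cultures by 0.1% sulforhodamine B staining after 10% TCA fixation, read at 560 nm; bidirectional fit relative to DMSO.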

Regarding `CCCCOCCOCCOC(=O)CCCCC(=O)OCCOCCOCCCC`, the outcome in assay [1], in assay [2], in assay [3], in [4], in assay [5] and in assay [6] was inactive. Also, the outcome in assay [7], in assay [8], in assay [9] and in [10] was inactive.

Regarding `FC(F)(F)C(F)(F)C(F)(F)N(C(F)(F)C(F)(F)C(F)(F)F)C(F)(F)C(F)(F)C(F)(F)F`, the outcome in assay [1], in assay [2], in assay [3], in [4], in [5] and in assay [6] was inactive. The outcome in assay [7], in assay [8], in assay [9] and in assay [10] was inactive.

Take `NC(=O)C(F)(F)C(F)(F)C(F)(F)C(F)(F)F`: the outcome in assay [1], in assay [2], in [3], in assay [4], in assay [5] and in assay [6] was inactive. Further, the result in assay [7], in assay [8], in assay [9] and in assay [10] was inactive.

With `OCC(F)(F)C(F)(F)C(F)(F)C(F)(F)C(F)(F)C(F)F`, the outcome in assay [1], in [2], in [3], in assay [4], in [5] and in assay [6] was inactive. In addition, the result in assay [7], in [8], in assay [9] and in [10] was inactive.

Turning to `CCCCCCCOC(=O)c1ccccc1C(=O)OCCCCCCC`, the outcome in [1], in assay [2], in [3], in assay [4], in [5] and in [6] was inactive. Also, the result in [7], in assay [8], in assay [9] and in assay [10] was inactive.

Consider `CCc1c(Br)c(Br)c(Br)c(Br)c1Br`, for which the result in [1], in assay [2], in [3], in assay [4], in assay [5] and in [6] was inactive. In addition, the outcome in [7], in assay [8], in assay [9] and in assay [10] was inactive.

`CO[Si](OC)(c1ccccc1)c1ccccc1`: the AC50 is 32.5 µM (active) in [1], 36 µM (active) in [2] and 32.6 µM (active) in assay [10]. Moreover, the outcome in assay [3], in assay [4], in [5], in assay [6], in assay [7] and in assay [8] was inactive. Also, the outcome in [9] was inactive.

With `FC(F)(F)C(F)(F)C(F)(F)C(F)(F)C(F)(F)C(F)(F)CC1CO1` (stereo not given), the outcome in [1], in [2], in [3], in assay [4], in assay [5] and in [6] was inactive. The outcome in assay [7], in assay [8], in assay [9] and in assay [10] was inactive.

Regarding `CS(C)(=O)=O`, the result in assay [1], in assay [2], in assay [3], in assay [4], in [5] and in [6] was inactive. Also, the result in assay [7], in assay [8], in assay [9] and in assay [10] was inactive.

In the case of `OCCCC(F)(F)C(F)(F)C(F)(F)F`, the outcome in assay [1], in assay [2], in assay [3], in [4], in [5] and in [6] was inactive. Also, the outcome in [7], in [8], in [9] and in [10] was inactive.

`O=C(O)C(F)(F)C(F)(F)F`: the result in [1], in assay [2], in [3], in [4], in [5] and in assay [6] was inactive. The outcome in [7], in assay [8], in [9] and in assay [10] was inactive.

Take `C=CC(F)(F)C(F)(F)C(F)(F)C(F)(F)C(F)(F)C(F)(F)C(F)(F)C(F)(F)F`: the result in [1], in assay [2], in [3], in assay [4], in assay [5] and in assay [6] was inactive. The result in assay [7], in assay [8], in assay [9] and in assay [10] was inactive.

Regarding `Oc1ccc(Nc2ccccc2)cc1`, the result in [1], in [2], in [3], in assay [4], in assay [5] and in assay [8] was inactive. Moreover, the result in assay [9] and in assay [10] was inactive. Besides, the figures for the AC50 in assay [6] and in assay [7] were 3.97 µM (active) and 17.1 µM (active), respectively.

Turning to `CCCCCCCCC(F)(F)C(F)(F)C(F)(F)C(F)(F)C(F)(F)C(F)(F)F`, the result in [1], in assay [2], in [3], in assay [4], in [5] and in assay [6] was inactive. Besides, the result in assay [7], in assay [8], in assay [9] and in assay [10] was inactive.

Turning to `FC(F)(F)C(F)(F)C(F)(F)C(F)(F)C(F)(F)C(F)(F)C(F)(F)C(F)(F)CCS`, the result in [1], in assay [2], in assay [3], in assay [4], in [5] and in assay [6] was inactive. The result in assay [7], in assay [8], in [9] and in [10] was inactive.

For the molecule `O=C(O)C(F)(F)C(F)(F)C(F)(F)C(F)(F)C(F)(F)C(F)(F)C(F)(F)C(F)(F)C(F)(F)C(F)(F)C(F)(F)C(F)(F)C(F)(F)F`, the outcome in assay [1], in assay [2], in assay [3], in assay [4], in assay [5] and in [6] was inactive. The outcome in assay [7], in assay [8], in assay [9] and in [10] was inactive.

In the case of `CC(CCl)OP(=O)(OC(C)CCl)OC(C)CCl` (stereo not given), the result in assay [1], in assay [2], in assay [3], in [4], in assay [5] and in assay [6] was inactive. For the same molecule, the result in [8], in assay [9] and in [10] was inactive. The AC50 in [7] is 0.0159 µM (active).

Consider `C=CC(=O)OCC(F)(F)C(F)(F)C(F)(F)C(F)(F)COC(=O)C=C`, for which the half-maximal activity concentration (AC50) in assay [1] is 5.29 µM (active) and 5.49 µM (active); in assay [2] it was 8.52 µM (active) and 8.25 µM (active); in assay [3], 8.88 µM (active) and 9.2 µM (active); in assay [4], 3.49 µM (active) and 3.32 µM (active); in assay [5] it was 17.1 µM (active) and 17.3 µM (active); in assay [6] it was 3.41 µM (active) and 3.27 µM (active). Moreover, the AC50 in [7] is 8.89 µM (active) and 8.86 µM (active); in assay [8], 23 µM (active) and 24.1 µM (active); in assay [9], 19.3 µM (active) and 20.9 µM (active); in assay [10], 41.7 µM (active) and 43.2 µM (active).
